Laboratory results published in ChEMBL document CHEMBL3433997, “St. Jude Leishmania screening dataset” (2016).

Tests used:
Type in all cases: functional
[1] = molecular target: Solute carrier family 2, facilitated glucose transporter member 1 (Homo sapiens) (UniProt P11166); assay: ST_JUDE_LEISH: Cytotoxicity at 2uM final concentration against transgenic Leishmania Mexicana promastigotes LmGLUT1 that are glucose transport deficient and complemented with the human glucose transporter GLUT1. Activity is measured by DNA content using SYBR green in vitro
Chain of Solute carrier family 2, facilitated glucose transporter member 1 (Homo sapiens) (P11166 whole entry): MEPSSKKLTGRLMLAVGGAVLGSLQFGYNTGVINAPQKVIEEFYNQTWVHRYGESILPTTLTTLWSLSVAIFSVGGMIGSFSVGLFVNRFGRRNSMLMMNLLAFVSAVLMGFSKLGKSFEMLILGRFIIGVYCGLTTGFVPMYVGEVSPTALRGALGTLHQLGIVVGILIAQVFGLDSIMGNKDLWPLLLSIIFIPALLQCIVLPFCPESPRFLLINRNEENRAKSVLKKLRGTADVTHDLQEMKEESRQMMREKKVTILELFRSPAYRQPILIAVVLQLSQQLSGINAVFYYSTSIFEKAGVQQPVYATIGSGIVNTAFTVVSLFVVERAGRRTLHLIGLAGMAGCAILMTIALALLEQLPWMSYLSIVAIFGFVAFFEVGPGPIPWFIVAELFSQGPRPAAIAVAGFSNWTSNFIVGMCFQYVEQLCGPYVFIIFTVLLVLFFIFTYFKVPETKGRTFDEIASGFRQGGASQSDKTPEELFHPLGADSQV

[2] = molecular target: Hexose transporter 1 (Plasmodium falciparum) (UniProt O97467); assay: ST_JUDE_LEISH: Cytotoxicity at 2uM final concentration against transgenic Leishmania Mexicana promastigotes LmPfHT that are glucose transport deficient and complemented with the Plasmodium falciparum hexose transporter. Activity is measured by DNA content using SYBR green in vitro
[3] = molecular target: Glucose transporter (Leishmania mexicana) (UniProt O61059); assay: ST_JUDE_LEISH: Cytotoxicity at 2uM final concentration against transgenic Leishmania Mexicana promastigotes LmGT2 that are glucose transport deficient and complemented with the L. Mexicana glucose transporter 2. Activity is measured by DNA content using SYBR green in vitro

| SMILES | inhibition [1] [%] | inhibition [2] [%] | inhibition [3] [%] |
| --- | --- | --- | --- |
| Cc1cnc(NCCc2ccc(F)cc2)nc1NCCC(=O)Nc1ccccc1 | 4.88 | 4.76 | 2.38 |
| O=C(Nc1cccc(CN2CCN(C(=O)c3ccccc3)CC2)c1)c1ccco1 | 3.67 | 3.78 | 7.1 |
| COc1ccc(CNC(=O)C2Cc3ccccc3CN2Cc2ccc3ccccc3c2)cc1 (stereo not drawn) | 2.51 | 1.12 | -0.58 |
| CC1=C(C(=O)Nc2ccccc2)C(c2ccc([N+](=O)[O-])cc2)n2ncc(C(=O)Nc3ccccc3)c2N1 (stereo not drawn) | 14.2 | 6.94 | 5.18 |
| N=C(N)c1cc(Br)cc(NC(=O)Nc2cc(Br)cc(C(=N)N)c2)c1 | 2.46 | 2.44 | 3.14 |
| COc1ccccc1NC(=O)c1cc(C(=O)c2cc(Cl)ccc2O)cn(-c2ccccc2OC)c1=O | 5.19 | 5.3 | 4.07 |
| COc1cc2c(c(Cl)c1OC)CCN(Cc1ccccc1)CC2c1ccc(NC(=O)C(F)(F)F)cc1 (stereo not drawn) | 3.91 | 2.68 | 2.44 |
| CC(C)CNC(=O)c1cncc(-c2ccc(CNC3Cc4ccccc4C3)cc2)c1 | -0.34 | 1.58 | -0.51 |
| CNC(=O)c1ccc2nc(-c3ccc(-c4ccccc4)cc3)n(CC3CCN(CC4CCCC4)CC3)c2c1 | 1.8 | 0.69 | 1.13 |
| CCN(CCO)CCCC(C)Nc1ccnc2cc(Cl)ccc12 (stereo not drawn) | 7 | 7.44 | 6.05 |
| COc1ccc(CN2CCCC(OC(c3ccc(F)cc3)c3ccc(F)cc3)C2)c(O)c1 (stereo not drawn) | 9.08 | 8.89 | 9.65 |
| O=C(Nc1ccc(N2CCCCC2)c(Cl)c1)c1nc[nH]n1 | 2.18 | -0.39 | 1.65 |
| Cc1cccc(CN2CCCC3(CCN(Cc4ccccc4O)C3)C2)c1 (stereo not drawn) | 2.62 | 1.27 | -0.38 |
| O=C(Cn1c(CCc2cccc(F)c2F)cc(=O)c2ccccc21)N(CCN1CCCCC1)Cc1ccc(-c2ccc(C(F)(F)F)cc2)cc1 | 6.77 | 5.08 | 3.76 |
| CCn1c(C=Cc2cc(Br)ccc2O)nc2ccccc2c1=O | -1.02 | 0.39 | 0.51 |
| CC(C)N1CCN(c2ccc(OCCCN3CCN(c4cccc(Cl)c4Cl)CC3)c(C(F)(F)F)c2)CC1 | 2.24 | 1.13 | -0.82 |
| Nc1nc(N)c2c(ccc3c2ccn3Cc2ccc(OCc3ccccc3)cc2)n1 | 2.4 | -1.46 | -0.6 |
| O=c1cc(NCCCNC2CCCc3c2ccc2ccccc32)[nH]c2ccccc12 (stereo not drawn) | 4.07 | 4.85 | 2.74 |

| SMILES | inhibition [1] [%] | inhibition [2] [%] | inhibition [3] [%] |
| --- | --- | --- | --- |
| Cc1cc(CN2C(=O)C(c3ccccc3)(c3ccccc3)N=C2N)c(C(F)(F)F)o1 | 6.61 | 9.85 | 6.9 |
| CCCCN(CCCC)/C(=N/C(=N)NCc1ccc(Cl)c(Cl)c1)NCCCCCCN/C(=N\C(=N)NCc1ccc(Cl)c(Cl)c1)N(CCCC)CCCC | -0.73 | -0.52 | -0.96 |
| O=C(NCC1CCN(Cc2cccc(F)c2)C1)c1cc(-c2cccc(C(F)(F)F)c2)cs1 (stereo not drawn) | -1.66 | -2.49 | 2.59 |
| Cc1cc(N(C)C)nc(Nc2ccc(NC(=O)c3ccccc3C)cc2)n1 | 11.4 | 17.1 | 5.05 |
| Nc1nc(N)c2c(ccc3c2ccn3Cc2ccccc2)n1 | 92.2 | 94 | 86.1 |
| CC(C)C(C(=O)Nc1ccc(S(=O)(=O)N(C)C)cc1)c1ccc(Cl)cc1 (stereo not drawn) | -2.78 | -3.31 | 0.19 |
| CCc1nc2ccc(C(=O)OC)nc2n1Cc1ccc2oc(-c3ccccc3N)c(Br)c2c1 | 2.91 | 2.33 | 1.6 |
| CC(C)COc1ccc(Cl)cc1Cc1ccc(-c2nc3cnc4ccccc4c3[nH]2)o1 | 3.89 | 2.77 | 2 |
| Cc1cccc2nc(-c3ccc(-c4cccc(NC(=O)Nc5ccccc5)c4)cc3)[nH]c12 | 9.16 | 9.91 | 8.18 |
| COc1ccc2ccc(F)c(CC(=O)N3CCOC(CNCc4cccc(-c5ccc(F)cc5)n4)C3)c2n1 (stereo not drawn) | -1.79 | 0.05 | -0.12 |
| Cc1ccc2nc(-c3ccc(/C=C/C(=O)NC4CCN(Cc5ccccc5)CC4)cc3)[nH]c2c1C | 8.42 | 8.63 | 9.58 |
| CCOc1ccc(/C=C/C(=O)Nc2cccc3c2CCN(C)C3)cc1 | 8.24 | 7.2 | 6.27 |
| Cc1cc(NC(=O)c2ccc(-c3ccccc3)cc2)no1 | 4.35 | 3.79 | 4.2 |
| CC(=O)Nc1ccc(C(=O)N2CCN(c3ccnc4cc(Cl)ccc34)CC2)cc1 | 1.26 | -0.89 | -0.23 |
| CN1CCN(c2ccc(-c3cc(-c4cc(F)c(F)c(F)c4)cnc3N)cc2)CC1 | 4.36 | 1.8 | 0.2 |
| O=[N+]([O-])c1nc(Br)n(Cc2ccc(Cl)cc2)n1 | 3.1 | 3.81 | 4.39 |
| Cc1cc(NC(=O)NCCN2CCC(NC(=O)c3ccc(Cl)cc3)CC2)c2ccccc2n1 | 1.7 | 1.76 | 2.94 |
| O=c1cc(NCCCNCc2ccc(Cl)c(Cl)c2)[nH]c2cc(Cl)ccc12 | 2.05 | 3.29 | 2.73 |
